# About 79,000 compounds went through this panel and 15% of them were active in at least one assay; those are over-represented in the sample as a whole. Values without a mark were called inactive. Active and inactive are the calls of the source. Rule as the data show it: active = growth inhibition above about 70%; inactive = the rest.
# Key:
# [1] = NCI Yeast Anticancer Drug Screen. Data for the rad50 strain (AID 155);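 also: 0% = growth of vehicle-only cultures of the same strain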; settings: S. cerevisiae rad50 strain growth inhibition, active compounds read high
# How it was run: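 Cells are treated with compound, grown, and their growth is then scored against vehicle-only cultures of the same repair-deficient yeast strain.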
# [2] = NCI Yeast Anticancer Drug Screen. Data for the mec2-1 strain (AID 157); settings: S. cerevisiae mec2-1 strain, active compounds read high
# How it was run: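 Using mec2-1 yeast: add compound, measure growth, express inhibition versus vehicle-treated cultures.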
# [3] = NCI Yeast Anticancer Drug Screen. Data for the sgs1 mgt1 strain (AID 161);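 also: 0% = growth of cultures given vehicle only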; settings: S. cerevisiae sgs1 mgt1 strain, active compounds read high
# How it was run: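 Compounds are added to genetically altered yeast, and growth is compared with cultures given vehicle alone to give percent inhibition.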
# [4] = NCI Yeast Anticancer Drug Screen. Data for the cln2 rad14 strain (AID 165);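 also: 0% = growth equal to vehicle treated cultures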; settings: S. cerevisiae cln2 rad14 strain, active compounds read high
# How it was run: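 Yeast strain cln2 rad14, bearing defects in cell cycle control and DNA repair, serves as the test system; values reflect growth inhibition compared with vehicle.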
# [5] = NCI Yeast Anticancer Drug Screen. Data for the bub3 strain (AID 167); settings: S. cerevisiae bub3 mutant strain, active compounds read high
# How it was run: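 Part of a panel of yeast mutants defective in DNA damage repair or cell cycle regulation. Each strain is grown with compound, and inhibition is calculated relative to solvent-treated cultures.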
# [6] = NCI Yeast Anticancer Drug Screen. Data for the mlh1 rad18 strain (AID 175); settings: S. cerevisiae mlh1 rad18 strain growth inhibition, active compounds read high
# How it was run: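 Steps: expose repair-defective yeast to compound; measure growth; express inhibition against vehicle-treated controls.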
# [7] = at 5.0 µM (retest, dose inferred, filed as 0.5)
# [8] = at 50.0 µM (retest, dose inferred, filed as 5.0)
SMILES,"growth inhibition [1, 7]","growth inhibition [1, 8]",growth inhibition ([1]; at 50.0 µM),"growth inhibition [2, 7]","growth inhibition [2, 8]",growth inhibition ([2]; at 50.0 µM),"growth inhibition [3, 7]","growth inhibition [3, 8]",growth inhibition ([3]; at 50.0 µM),"growth inhibition [4, 7]","growth inhibition [4, 8]",growth inhibition ([4]; at 50.0 µM),"growth inhibition [5, 7]","growth inhibition [5, 8]",growth inhibition ([5]; at 50.0 µM),"growth inhibition [6, 7]","growth inhibition [6, 8]",growth inhibition ([6]; at 50.0 µM)
O=C(c1cccs1)N(C(=S)N1CCN(c2ccccn2)CC1)c1ccccc1,10%,16%,15.4%,-8%,8%,7.85%,3%,1%,36.6%,6%,10%,20.8%,-2%,3%,16.1%,-3%,14%,63.8%
NC(=S)Nc1ccccc1O,6%,43%,50.5%,-10%,19%,50.9%,6%,15%,40.9%,0%,21%,8.25%,17%,72% (active),80.3% (active),14%,46%,59.2%
CC1(C)S[C@@H]2[C@H](N3C(=O)c4ccccc4C3=O)CN2[C@H]1NC(=O)N[C@@H]1N2C[C@@H](N3C(=O)c4ccccc4C3=O)[C@H]2SC1(C)C,0%,18%,39.6%,-4%,43%,63.8%,-2%,20%,43%,-6%,44%,23.2%,4%,93% (active),92.8% (active),-2%,36%,70.8% (active)
C(=C1/CNC/C(=C/c2ccccc2)C1)/c1ccccc1,11%,99% (active),99.5% (active),17%,99% (active),99.6% (active),16%,96% (active),99.5% (active),27%,99% (active),99.2% (active),6%,99% (active),99.3% (active),-1%,97% (active),99.3% (active)
c1ccc2c(c1)cc(C1NCCc3[nH]cnc31)c1ccccc12 (configuration not stated),13%,80% (active),47%,-4%,83% (active),1.5%,16%,82% (active),-15.3%,26%,71% (active),30.4%,13%,96% (active),11.1%,-21%,97% (active),61.9%
CCCN(CCC)C(=S)N/N=C/c1cccc(C)n1,-8%,100% (active),90.3% (active),-33%,99% (active),93.2% (active),-40%,98% (active),92.8% (active),-9%,100% (active),93.1% (active),-32%,100% (active),92.5% (active),-8%,99% (active),89.7% (active)
N#CC(CC(Br)CBr)(c1ccccc1)c1ccccc1 (configuration not stated),8%,11%,45.9%,8%,24%,40.1%,11%,29%,56%,10%,-2%,36.2%,9%,11%,33.3%,16%,51%,75.5% (active)
COc1ccc(CN2CCCN(Cc3ccc(OC)cc3)C2Cc2cc(Cl)ccc2OC)cc1,-3%,58%,82.4% (active),-3%,61%,48.8%,-44%,63%,80.7% (active),-6%,19%,33.4%,-5%,56%,56.5%,18%,85% (active),77.8% (active)
CCCCCCCCCCCCCCCC[N+](C)(C)c1ccccc1,98% (active),98% (active),91.1% (active),98% (active),99% (active),90.7% (active),99% (active),99% (active),90.4% (active),98% (active),99% (active),86.2% (active),99% (active),99% (active),92.8% (active),98% (active),98% (active),92.2% (active)

# Source: PubChem BioAssay (NCI)
